In PubChem BioAssay (NCATS) one finds Potency and activity change, negative = inhibition data, which are given here for twelve compounds.

Several values for one entry are separate records, joined by “and”; a condition that tells them apart may be missing. Identical values can stand only once. Results filed as inconclusive are left out. A call without a number means that no potency is given here. More than one record can exist for a structure, and the calls need not agree. Activity calls are given as the source filed them. The call rests on the fitted dose curve. Peptide text beside a SMILES is read from it.
Potency means the concentration at half of the fitted maximal effect.

The target in the test is Cytochrome P450 1A2 (Homo sapiens) (UniProt P05177). Kind of test: p450-cyp1a2 (AID 410). To be noted: recombinant CYP1A2, luciferin-ME demethylation, luminescence; series mostly up to 57 µM. The procedure: The P450 gene superfamily is involved in metabolism and the clearance of xenobiotics. This assay used human CYP1A2 to measure the demethylation of luciferin 6' methyl ether (Luciferin-ME; Promega-Glo) to luciferin. The luciferin is then measured by luminescence after the addition of a luciferase detection regeant. Luciferin-ME concentration in the assay was equal to its Km for CYP1A2.
Sequence of Cytochrome P450 1A2 (Homo sapiens) (P05177 whole entry, looked up): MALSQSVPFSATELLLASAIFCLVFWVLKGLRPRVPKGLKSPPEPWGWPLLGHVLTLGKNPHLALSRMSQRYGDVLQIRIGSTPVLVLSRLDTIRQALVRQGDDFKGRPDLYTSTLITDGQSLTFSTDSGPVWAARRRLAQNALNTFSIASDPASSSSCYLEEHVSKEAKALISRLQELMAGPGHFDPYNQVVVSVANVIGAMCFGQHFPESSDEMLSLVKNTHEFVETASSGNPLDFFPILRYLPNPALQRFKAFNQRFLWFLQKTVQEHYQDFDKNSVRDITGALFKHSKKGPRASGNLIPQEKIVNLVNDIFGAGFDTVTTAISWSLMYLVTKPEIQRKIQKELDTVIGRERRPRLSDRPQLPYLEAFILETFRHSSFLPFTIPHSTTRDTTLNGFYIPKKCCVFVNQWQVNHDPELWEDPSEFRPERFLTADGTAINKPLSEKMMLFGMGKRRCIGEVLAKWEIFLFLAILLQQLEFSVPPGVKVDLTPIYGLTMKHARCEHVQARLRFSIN
NCGC Assay Protocol Summary:
Two uL of enzyme and substrate mix (final concentrations: 20nM CYP1A2, 100uM Luciferin-ME, 100mM KPO4) were dispensed into a white, solid bottom 1536-well microtiter plate. 23nL of compound was transferred by a pin tool. The plate was incubated at room temperature for 10 min. Two uL of an NADPH regeneration solution (Promega supplied reagent) was dispensed and the reaction was allowed to continue for 60 min at room temperature. Then the reaction was stopped by reconstituted detection reagent. After another 20 min of incubation the plate was read on the ViewLux (Perkin Elmer) at 60 sec exposure and 2x2 binning. This protocol was carried out with Promega-Glo reagents and further information can be found at http://www.promega.com/tbs/tb325/tb325.pdf. Data were normalized to the to AC100 inhibition (57 uM furafylline).
As to `CN=C(NC#N)Nc1ccc(C2=NNC(=O)C[C@@H]2C)cc1`, the Potency result is “inactive and 39.8 µM (active)”.

On to `CCOc1ccc2c(c1)C(C)=CC(C)(C)N2`, for which the Potency is 5.01 µM (active).

For `CC1(C)S[C@@H]2[C@H](NC(=O)[C@@H](NC(=O)N3CCNC3=O)c3ccccc3)C(=O)N2[C@H]1C(=O)O`, the Potency result was “inactive”.

Consider `CC(=O)N[C@@H](CC(=O)O)C(=O)N[C@@H](CCC(=O)O)C(=O)O` (Ac-Asp-Glu-OH), for which the Potency entry was “inactive”.

With `CC(C)N=c1cc2n(-c3ccc(Cl)cc3)c3ccccc3nc-2cc1Nc1ccc(Cl)cc1`, the Potency result was “inactive”.

For the compound `CN(C)CCCN1c2ccccc2C(C)(C)c2ccccc21`, the Potency is 5.01 µM (active).

In the case of `O=C(O)CC/C=C\CC[C@H]1[C@@H](N2CCCCC2)[C@@H](O)C[C@@H]1OCc1ccc(-c2ccccc2)cc1`, the Potency entry was “inactive”.

Take `O=C1CSC2(CCN(CCCN3c4ccccc4Sc4ccc(Cl)cc43)CC2)N1`: the Potency is 3.16 µM (active).

Consider `O=C(O)CCC(=O)C(=O)O`, for which the activity change, negative = inhibition is -11.7% [at 11.4 µM] (inactive).

With `Cc1c(C)c2c(c(C)c1O)CC[C@@](C)(CCC[C@@H](C)CCC[C@@H](C)CCCC(C)C)O2`, the Potency result was “inactive”.

Consider `Cc1cc(C(=O)NNCc2ccccc2)no1`, for which the Potency is 12.6 µM (active).

Turning to `COc1ccc(CCNC[C@H](O)c2ccc(O)cc2)cc1OC`, the Potency result was “inactive”.
